Assay: small molecules boosting NK-mediated OVCAR3 lysis – imaging, primary NK cells, calcein-AM imaging, primary screen (AID 1508625);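 further: compound given to NK cells 16 h before adding targets at 1.5 to 1 ratio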;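 on z-score: more negative robust z means stronger NK killing of tumor cells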
Conditions: OVCAR3 lysis by primary NK cells, at 5 µM; z-score: measured here: robust Z-score, single-point normalisation

SMILES	corrected activity, negative = more killing [%]	z-score
Cc1ccccc1N1C(=O)c2ccc(C(=O)Nc3cccc([N+](=O)[O-])c3)cc2C1=O	-3.72	-1.15
Cc1cc(OCCCN2CCCCCC2)ccc1[N+](=O)[O-]	0.702	0.391
O=C1C2C3CC(C(Br)C3Br)C2C(=O)N1c1cccc2ccccc12 (stereo unspecified)	-3.98	-1.41
COc1cc2c(cc1NC(=O)Nc1cc3oc4ccccc4c3cc1OC)oc1ccccc12	-6.21	-1.85
O=C(CCCC(=O)Nc1cccc(Cl)c1)Nc1cccc(Cl)c1	-2.22	-0.828
CCN(C(=O)c1cc2cc3ccc(OC)cc3nc2o1)c1cccc(C(F)(F)F)c1	-3.66	-0.898
O=C(Nc1ccccc1C(=O)Nc1ccc(Br)cn1)c1ccccc1	-6.2	-2.34
CON1C(=O)C(C)(C)N(OC)C(=O)C1(C)C	2.31	0.733
Cc1cc2oc(=O)c3c(c2c2occ(-c4ccc(Br)cc4)c12)CCC3	-4.94	-1.48
Cc1ccc(Cl)cc1N1C(=O)CN(Cc2cccs2)C1=S	-2.1	-0.567
COc1cc2c(cc1NCc1ccccn1)oc1ccccc12	-2.51	-1.12
O=C(CNc1ccc(Br)cc1)c1ccccc1	-3.77	-1.4
COCCNCCCSc1ccc(Cl)cc1	-1.98	-0.737
COc1ccc(C(=O)Nc2ccc3oc(-c4ccccc4)nc3c2)cc1OC	-2.95	-1.28
CCn1cnc2sc(C(=O)Nc3cccc([N+](=O)[O-])c3)c(C)c2c1=O	-2.56	-0.931
Nc1cc(OC(=O)c2ccccc2Br)nn1S(=O)(=O)c1ccccc1	-1.18	-0.375
CCCCC1(CC(=O)N2CCOCC2)C(=O)N(c2ccccc2)N(c2ccccc2)C1=O	-2.63	-0.786
CCOC(=O)c1c(NC(=O)c2cc([N+](=O)[O-])ccc2N2CCCCCC2)sc2c1CCCC2	-2.4	-0.744
CCC(Sc1nc(C)cc(C)n1)C(=O)Nc1nnc(C)s1 (stereo unspecified)	-9.03	-2.8
Cc1c(C(=O)Nc2cccc([N+](=O)[O-])c2)sc2ncn(CC(=O)N3CCOCC3)c(=O)c12	-2.14	-0.779
O=C(c1ccc2c(=O)n(-c3ccc(F)cc3)c(=S)[nH]c2c1)N1CCc2ccccc2C1	-0.906	-0.288
O=C(Nc1cccc(Br)c1)c1ccc2snnc2c1	-3.91	-1.17

SMILES	corrected activity, negative = more killing [%]	z-score
CCOc1ccc(S(=O)(=O)Nc2ccc(Cl)cc2)c2cccnc12	-3.11	-0.989
Cc1ccc(C(=O)Nc2ccc3nn(-c4cccc(Cl)c4)nc3c2)cc1[N+](=O)[O-]	-0.361	-0.128
Cc1ccc(Nc2nc(C)cc(C)c2C(N)=O)cc1	-3.73	-1.66
COc1ccc(Cl)cc1NC(=O)c1cnn2c(C(F)(F)F)cc(-c3ccc(C)cc3)nc12	-0.972	-0.309
Brc1ccc(-c2noc(CSc3ccccc3)n2)cc1	-0.336	-0.187
O=C(NCC1CCCO1)Nc1cccc(Cl)c1 (stereo unspecified)	1.53	0.544
CCOC(=O)CCN1C(=O)C(=Cc2cccc(OC)c2)SC1=S	-4.87	-1.55
Cc1ccccc1NC(=O)OCc1ccccc1	-1.84	-1.03
Cc1ccccc1C(=NS(=O)(=O)c1ccc(Br)cc1)Nc1ccccc1	-3.32	-1.18
O=C1C2C3C=CC(CC3)C2C(=O)N1c1ccccc1[N+](=O)[O-] (stereo unspecified)	-2.44	-1.04
O=C(CCn1c(SCc2ccccc2Cl)nc2cc3c(cc2c1=O)OCO3)N1CCN(c2ccccc2)CC1	-5.52	-1.46
COc1ccccc1Nc1ncc(C(=O)N2CCC(Cc3ccccc3)CC2)c2ccccc12	-5.51	-1.37
CCc1ccc(-n2c(C)nc3cc(C(=O)NCc4cccnc4)ccc32)cc1	-5.32	-1.43
COc1cccc(N2CCN(C(=O)Nc3ccc(F)cc3)CC2)c1	-2.57	-1.43
Cc1ccc(C)c(NC(=O)c2ccc(-c3ccccc3)cc2)c1	-4.26	-1.81
Cc1ccc(-c2coc3c(C)c4oc(=O)c5c(c4cc23)CCC5)cc1	-5.02	-1.5
COC(=O)c1ccc(C=NNc2nc(-c3ccc(Cl)cc3)cs2)cc1	-2.03	-0.861
COCCCNCCOc1c(Cl)cc(C)cc1Br	-4.25	-1.58
COc1ccc(C2Nc3ccccc3NC3=C2C(=O)CC(c2ccco2)C3)cc1 (stereo unspecified)	-2.08	-0.853
CN(C)S(=O)(=O)c1ccc(C(O)=C2C(=O)C(=O)N(Cc3cccnc3)C2c2ccc(Cl)cc2)cc1 (stereo unspecified)	-2.24	-0.973
O=C(NCC1CCCO1)c1ccc(COc2ccc(Cl)cc2)cc1 (stereo unspecified)	-2.84	-1.58

Source: PubChem BioAssay AID1508625 (Wald Lab, School of Medicine, Case Western Reserve …, 2021)
